Records with an inconclusive call do not appear. Entries that show only a call come without a potency. Activity calls are given as the source filed them. Calls come from the whole dose curve; as a rule, active = well fitted inhibition curve with a large enough effect in the signal ratio in the repeat runs, with a control signal flat; inconclusive = weak or mixed curves, or effect the other way; inactive = flat fitted curve, though single readings scatter; the % refers to the signal ratio. Bridge positions count the residues as written; N and C are the ends. Square brackets hold non-standard residues; d marks the D form. Peptide text beside a SMILES is read from it. hArg = N=C(N)NCCCC[C@H](N)C(=O)O; Mpa = O=C(O)CCS
Each compound was assayed against D(2) dopamine receptor (Homo sapiens) (UniProt P14416) (assay: Dopamine D2 receptor (DRD2) small molecule antagonists, cell-based qHTS assay (AID 1963595)). Conditions: HEK293-DRD2 cAMP HTRF antagonist mode; series mostly up to 92.4 µM.
Sequence of D(2) dopamine receptor (Homo sapiens) (P14416 whole entry, looked up): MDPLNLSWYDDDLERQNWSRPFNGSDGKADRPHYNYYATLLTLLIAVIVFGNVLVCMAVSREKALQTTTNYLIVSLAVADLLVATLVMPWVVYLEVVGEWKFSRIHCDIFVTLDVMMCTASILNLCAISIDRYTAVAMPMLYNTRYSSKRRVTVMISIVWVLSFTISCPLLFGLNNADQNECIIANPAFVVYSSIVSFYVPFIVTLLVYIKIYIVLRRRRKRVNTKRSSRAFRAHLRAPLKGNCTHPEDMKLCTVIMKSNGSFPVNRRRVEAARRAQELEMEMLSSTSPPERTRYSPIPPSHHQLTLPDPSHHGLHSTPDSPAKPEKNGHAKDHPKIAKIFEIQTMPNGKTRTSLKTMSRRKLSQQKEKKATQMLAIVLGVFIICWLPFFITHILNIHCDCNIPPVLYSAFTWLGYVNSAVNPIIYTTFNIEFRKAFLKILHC
Description: National Center for Advancing Translational Sciences [NCATS]
Division of Preclinical Innovation [DPI]
U.S. Environmental Protection Agency [EPA]
National Institutes of Environmental Health Sciences [NIEHS]
National Toxicology Program [NTP]
U.S. Food and Drug Administration [FDA]
DRD2 is the D2 subtype of the dopamine receptor, which is coupled to Gi subtype of G protein-coupled receptor. This G protein-coupled receptor inhibits adenylyl cyclase activity. The DRD2-HEK293 cell line stably expressing D2 dopamine receptor can be used for screening agonists and antagonists of interactions between D2 and its ligands. The Hek293-DRD2 cAMP assay is based on HTRF technology. It measures changes of cAMP accumulation in response to Gi coupled GPCR activation or inhibition.
Tox21 Assay Protocol Summary:
DRD2-Hek293 cells were dispensed at 600 cells/3uL/well in 1536-well white plates using a Multidrop Dispenser. After the assay plates were incubated at a 37 C/5% CO2 incubator for 24 h, 1 uL of Ro20-1724 at final concentration of 0.1 mM was transferred to the assay plate by a Flying Reagent Dispenser. Following Ro20-1724 addition, 23 nL of compound dissolved in DMSO, positive controls or DMSO only was added to the assay plates via Wako pintool station. The assay plates were incubated at room temperature for 10 min. Next, 1 uL of mixture of NKH477 (final concentration at 200 nM) and quinpirole (final concentration at 12 nM) was added into the plates. After the assay plates were incubated at room temperature for an additional 30 min, 2.5 ul/well of cAMP-d2 and 2.5 ul/well of anti-cAMP-cryptate were added respectively into the assay plates using a Flying Reagent Dispenser. The plates were incubated at room temperature for 1 h. The fluorescence intensity in the plates was measured at 340 nm excitation and 665 & 620 nm emission by an Envision plate reader.
For `CN1CCN(C)CC1`, the Potency was “inactive”. For `O=C1CCC/C=C\CCCCCCCCCC1`, the Potency was “inactive”. With `CC1CCC(CO)CC1` (stereo not given) the Potency was “inactive”. With `CC(=O)OC(C)C[N+](C)(C)C` (stereo not given) the Potency was “inactive”. In the case of `N=C(N)S(=O)O`, the Potency is reported as “inactive”. For `CCN(Cc1cccc(S(=O)(=O)O)c1)c1ccc(C(=C2C=CC(=[N+](CC)Cc3cccc(S(=O)(=O)[O-])c3)C=C2)c2ccccc2)cc1`, the Potency was “inactive”. For `O=S(=O)(O)c1cc(Cl)c(Cl)cc1Cl`, the Potency was “inactive”. For `CC(=O)OCC(=O)[C@@]1(O)[C@H](C)C[C@H]2[C@@H]3CCC4=CC(=O)C=C[C@]4(C)[C@@]3(F)[C@@H](O)C[C@@]21C`, the Potency was “inactive”. `CCCCc1oc2ccccc2c1C(=O)c1cc(I)c(OCCN(CC)CC)c(I)c1` was tested, and the Potency was “inactive”. With `CCCCOC(=O)CO` the Potency was “inactive”. For `O=C(Cl)c1cc(Cl)cc(Cl)c1`, the Potency was “inactive”. `Oc1ccc(N=Nc2ccccc2)cc1` was tested, and the Potency was “inactive”. With `CCN(CC)c1ccc2c(c1)Oc1cc(N(CC)CC)ccc1C21OC(=O)c2ccccc21` the Potency was “inactive”. For `O=C(O)CNC(=O)c1ccccc1`, the Potency was “inactive”. `CCCCCCNC(=O)n1cc(F)c(=O)[nH]c1=O` was tested, and the Potency was “inactive”. `CCOc1ccc(NS(=O)(=O)c2ccc(N)cc2)nn1` was tested, and the Potency was “inactive”. `Clc1cccc(C(c2ccc3nc[nH]c3c2)n2ccnc2)c1` (stereo not given) was tested, and the Potency was “inactive”. For `CCCCCC[C@@H](O)C/C=C\CCCCCCCC(=O)OC`, the Potency was “inactive”. For `O=[N+]([O-])c1ccc(Nc2ccc(Nc3ccccc3)c(S(=O)(=O)O)c2)c([N+](=O)[O-])c1`, the Potency was “inactive”. `CCO[C@@H]1O[C@H](C(COCc2ccccc2)OCc2ccccc2)[C@H](OCc2ccccc2)[C@H]1O` (stereo not given in full) was tested, and the Potency was “inactive”. `COc1cc2ncnc(Nc3cccc(Cl)c3)c2cc1OC` was tested, and the activity change, negative = inhibition was -0.58% [at 18.9 µM] (inactive). For `CCCCCCCC/C=C/CCCOC(C)=O`, the Potency was “inactive”. For `CC1(O)CSC(C)(O)CS1` (stereo not given), the Potency was “inactive”. `CCC(C)[O-].CCC(C)[O-].CCOC(=O)/C=C(/C)[O-].[Al+3]` was tested, and the Potency was “inactive”. In the case of `CC(C)CCOC(=O)c1ccc(N(C)C)cc1`, the Potency is reported as “inactive”. For `O=C1CCCc2c1cc1ccc3cccc4ccc2c1c34`, the Potency was “inactive”. With `Cc1c(C)n(Cc2ccccc2)c2ccc(C(=O)OCCN(C)C)cc12` the Potency was 33.5 µM (active). In the case of `CCCCCC/C=C/C=O`, the Potency is reported as “inactive”. In the case of `CCCCCCCCCCCCCCC[C@H](O)[C@@H](N)CO`, the Potency is reported as “inactive”. `C=Cc1ccc(OC(C)=O)cc1` was tested, and the Potency was “inactive”. For `CC(C)N(c1ccccc1)C(C)C`, the Potency was “inactive”. In the case of `COCCOc1cc2cc(C(=O)NC3CCN(C(C)C)CC3)n(CC(=O)Nc3ccc(Cl)cn3)c2cn1`, the Potency is reported as “inactive”. For `CC(O)C1CCCCC1` (stereo not given), the Potency was “inactive”. For `CCCCCOC(=O)Nc1nc(=O)n([C@@H]2O[C@H](C)[C@@H](O)[C@H]2O)cc1F`, the Potency was “inactive”. In the case of `CC[C@H]1OC(=O)[C@H](C)[C@@H](O[C@H]2C[C@@](C)(OC)[C@@H](O)[C@H](C)O2)[C@H](C)[C@@H](O[C@@H]2O[C@H](C)C[C@H](N(C)C)[C@H]2O)[C@](C)(O)C[C@@H](C)/C(=N\OCOCCOC)[C@H](C)[C@@H](O)[C@]1(C)O`, the Potency is reported as “inactive”. `CN(C)C(=O)Oc1cccc([N+](C)(C)C)c1` was tested, and the Potency was “inactive”. With `Clc1ccc(C(Cn2ccnc2)OCc2ccsc2Cl)c(Cl)c1` (stereo not given) the Potency was “inactive”. `CC[N+](C)(CC)CCOC(=O)C1c2ccccc2Oc2ccccc21` was tested, and the Potency was “inactive”. `COc1ccc(-c2nc3ccc(C4=NNC(=O)CC4C)cc3[nH]2)cc1` (stereo not given) was tested, and the Potency was “inactive”. In the case of `NC(=O)[C@@H]1CSSCCC(=O)N[C@@H](CCCCN=C(N)N)C(=O)NCC(=O)N[C@@H](CC(=O)O)C(=O)N[C@@H](Cc2c[nH]c3ccccc23)C(=O)N2CCC[C@H]2C(=O)N1` ([Mpa][hArg]GDWPC-NH2; disulfide 1-7), the Potency is reported as “inactive”.
Potency is the fitted concentration of half-maximal effect.
